# High-throughput results: PubChem BioAssay, National Center for Advancing Translational Sciences (NCATS)
# This is a sample that favours compounds with a hit; in the whole collection about 1.5% have one here.
# USP1-UAF1 inh: USP1/UAF1 (human) deubiquitinase inhibition | 0.23% of 390,000 active | Potency, µM (series often up to 57.1 µM), actives largely listed as inhibitors | recombinant USP1/UAF1, Ub-Rhodamine cleavage fluorescence; also: nearly all actives have a fitted effect of over 60% in size
#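 USP1/UAF1 complex at 1 nM was preincubated with compound for 15 min at room temperature, then Ub-Rho substrate (150nM final) was added. Fluorescence (480/540 nm) was read kinetically, 6 reads every 60 seconds.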
# TrxR1 substrate: is turned over as a substrate by rat TrxR1. O89049. purified TrxR1 substrate turnover, NADPH consumption readout. Potency, µM (top dose mostly 114 µM). 0.01% of 390,000 active. AID 588456; also: nearly all actives have a fitted effect of over 50% in size
#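 Rat TrxR1, dispensed at 90 nM, was prereduced with 400 uM NADPH (final) for 5 min at ~22 deg C, then incubated with compound 15 min before 400 uM selenite. A first-read NADPH fluorescence drop versus no-compound background flagged substrates.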
# TrxR1 inh: inhibitors of rat thioredoxin reductase 1. O89049. 1% of 390,000 active. Potency, µM (doses to about 114 µM), actives largely listed as inhibitors. recombinant rTrxR1, NADPH fluorescence consumption, selenite substrate. AID 588453; also: nearly all actives have a fitted effect of over 65% in size
#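 Rat TrxR1 (90 nM in the dispensed reagent) was pre-reduced with 400 uM NADPH for 5 min at room temperature, then incubated with compound for 15 min. After 400 uM selenite was added, NADPH fluorescence (Ex 340/Em 450 nm) was followed for 8 min.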
# FBPA coupling cs: inhibits coupling enzyme system, counter-screen for aldolase hits; coupling enzyme system counterscreen, AmpLite Red fluorescence; activity change, negative = inhibition, % at 58.2 µM, hits read low; 0.67% of 290,000 active; AID 2472; in the data active = activity change below about -30%
#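 Counterscreen lacking aldolase: glyceraldehyde-3-phosphate coupling-enzyme reagent preincubated 10 min at RT with compound (at 57.5 uM final), then substrate/coupling system with AmpLite Red added; fluorescence read at 525/598 nm after 20 min RT.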
# GALK inh: blocks human galactokinase activity | Purified GALK, Kinase-Glo residual ATP luminescence | Potency, µM (top dose mostly 57.5 µM), actives largely listed as inhibitors | 0.007% of 270,000 active | AID 1868
# Target sequence (P51570 whole entry, looked up): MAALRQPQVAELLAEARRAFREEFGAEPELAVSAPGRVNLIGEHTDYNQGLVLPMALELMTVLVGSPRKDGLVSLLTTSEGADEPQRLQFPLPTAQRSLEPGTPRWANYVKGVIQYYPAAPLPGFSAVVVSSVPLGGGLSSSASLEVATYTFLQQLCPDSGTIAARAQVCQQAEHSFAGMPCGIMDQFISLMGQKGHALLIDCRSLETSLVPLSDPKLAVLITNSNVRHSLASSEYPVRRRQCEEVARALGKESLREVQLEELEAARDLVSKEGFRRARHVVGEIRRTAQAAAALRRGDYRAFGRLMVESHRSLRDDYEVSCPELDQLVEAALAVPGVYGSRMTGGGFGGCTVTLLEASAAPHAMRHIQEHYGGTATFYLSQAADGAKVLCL
#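 Quantitative HTS: GALK 5 nM, ATP 35 uM, galactose 100 uM, 1 h room temperature, then luciferase-based ATP detection.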
# Numbers stand for hits; i = inactive; ? = inconclusive; nt = no result shown; [ ] = remark or other dose. Unless noted, calls follow the shape of the dose curve; as a rule, active = well fitted curve in the direction sought with a large enough effect; inconclusive = small, poorly fitted or top-dose-only effect, or another doubt; inactive = no such curve, though single readings can be large; an effect the other way counts as inactive or inconclusive.
SMILES,USP1-UAF1 inh,TrxR1 substrate,TrxR1 inh,FBPA coupling cs,GALK inh
O=C(NCc1cccnc1)/C(=C/c1ccc(-c2ccc(Cl)cc2)o1)S(=O)(=O)c1ccccc1,i,i,5µM,i,i
CC(C)(C)NC(=O)/C(=C/c1ccco1)c1ccccc1,i,i,i,i,i
Cc1ccc(N(Cc2cc(=O)[nH]c3ccccc23)C(=O)CCl)c(C)c1,i,i,79µM,i,i
Cc1ccc(-c2nnnn2-c2ccc(C)cc2)cc1,i,i,i,i,i
CC1(C)CC(=O)C(C(c2cc([N+](=O)[O-])ccc2Cl)C2C(=O)CC(C)(C)CC2=O)C(=O)C1,i,i,?,nt,nt
O=S(=O)(NCC(c1ccco1)S(=O)(=O)c1cccs1)c1ccc(Cl)cc1 (stereo not given),i,i,0.63µM,nt,nt
COc1cc(O)c2c(c1)oc(=O)c1c3cc(O)c(O)cc3oc21,nt,nt,nt,i,nt
O=C(CN(Cc1ccc(Br)cc1)S(=O)(=O)c1ccccc1)NCc1cccnc1,i,i,i,i,i
CCCCCCCCCCCCCCCC(C)C1=NCCN1 (stereo not given),nt,i,i,nt,nt
O=C(O)c1cc(Cl)c2c(c1)[C@@H]1C=CC[C@@H]1[C@H](c1ccc(S(=O)(=O)N3CCOCC3)cc1)N2,i,i,2.2µM,i,i
CC(Oc1ccccc1)C(=O)N[C@@H]1C(=O)N2C(C(=O)O)C(C)(C)S[C@H]12 (stereo not given in full),nt,i,i,nt,nt
COc1ccc(C(=O)N/N=C/c2ccc(N3CCOCC3)o2)cc1OC,i,i,28µM,-35,i
COc1cc(/C=C/c2ccc3ccccc3n2)cc(OC)c1OC,nt,i,i,nt,nt
N#CC(C#N)=C1C=CC=CN1/C(=C\c1ccco1)C(=O)c1ccc(Br)cc1,i,i,1.12µM,i,i
COc1ccc(C(=O)/C=C/c2ccccc2)c(OC)c1,i,i,i,i,i
O=C(CCl)NC(=O)NC12CC3CC(CC(C3)C1)C2,i,i,14µM,i,i
CCCNC(=O)C1CN(S(=O)(=O)c2ccc(C)cc2)c2ccccc2O1 (stereo not given),i,i,i[0.457 µM],i,i
O=C(CCl)N=c1sccn1Cc1ccc(Cl)cc1Cl,i,i,31.6µM,i,i
COc1ccc(/C(=N/OC(C)=O)c2nccc3cc(OC)c(OC)cc23)cc1OC,i,i,i,-32.4,i
C[C@@H]1[C@H](c2ccccc2)OCCS(=O)(=O)N1Cc1ccc(F)cc1,nt,i,i,nt,nt
O=C(O)CCc1ccc(-c2ccc(Cl)cc2)o1,i,i,18µM,i,i
O=C1C=C(NCc2ccccc2)c2ccccc2C1=O,2.5µM,16µM,?,-87,?
CCC(=O)NC[C@H](Cc1ccc(OCCc2nc(-c3ccccc3)oc2C)cc1)N/C(C)=C\C(=O)c1ccc(C(F)(F)F)cc1,nt,nt,nt,i,nt
CN(C)c1ccc(C=NC2CCc3ccccc32)cc1 (stereo not given),nt,i,i,nt,nt
CCn1nc([N+](=O)[O-])c(C(C#N)c2nc3ccccc3n2C)c(Cl)c1=O (stereo not given),i,i,?,i,i
SMILES,USP1-UAF1 inh,TrxR1 substrate,TrxR1 inh,FBPA coupling cs,GALK inh
CC(C)(C)n1ncc2c(=O)n(Cc3ccccc3)cnc21,nt,i,i,nt,nt
COC(=O)COc1ccc(C2Nc3c(Cl)ccc(C(=O)O)c3C3C=CCC32)cc1 (stereo not given),?,i,13µM,i,i
Cc1sc2ccccc2[n+]1CCC[n+]1c(C)sc2ccccc21,nt,i,i,nt,nt
CCCNC(=S)Nc1ccc2nc(-c3ccccn3)c(-c3ccccn3)nc2c1,i,i,?,-53.9,i
CC(C)(C)OC(=O)CN1C(=O)S/C(=C\c2ccc(-c3cccc(C(=O)O)c3)o2)C1=O,nt,nt,nt,i,i
O=C1N=C(N2CCOCC2)S/C1=C/c1ccc(-c2ccc(F)cc2)o1,i,i,i,i,i
Cc1ccc(NS(=O)(=O)c2ccc3c(c2)C(=O)c2ccccc2C3=O)c(C)c1,i,i,i[0.0914 µM],i,i
CCCCCCCCCCCCCCCCCCCCCCCCCCCCCC,nt,nt,nt,i,nt
CC(C)(C)c1ccc(S(=O)(=O)/C=C\C#N)cc1,nt,nt,nt,i,nt
Cc1ccc(-c2nc(S(=O)(=O)c3ccc(C)cc3)c(N3CCN(c4ccccc4)CC3)o2)cc1,i,i,i,nt,nt
CCOC(=O)NC1(NCc2ccccc2)Oc2ccccc2O1,i,i,31.6µM,i,i
Cc1cc(=O)oc2cc(OC(=O)c3nn(C(C)C)c(=O)c4ccccc34)ccc12,i,i,25µM,i,i
CC(Oc1ccccc1Cl)C(=O)Nc1ccc(S(=O)(=O)N2CCN(C)CC2)cc1 (stereo not given),i,i,20µM,nt,nt
CCN(C(=O)COC(=O)/C=C/c1ccco1)c1c(N)n(Cc2ccccc2)c(=O)[nH]c1=O,i,i,50µM,nt,nt
O=S(=O)(Nc1cccc2ncccc12)c1cccs1,i,i,i,-38.1,i
CCCCNC(=O)Cn1c(SCc2ccccc2C)nc2ccncc21,nt,i[0.0914 µM],i,nt,nt
COC(=O)C(C(=O)OC)C1O[C@@]23COCCC2(C)C3c2ccccc21 (stereo not given in full),nt,nt,nt,i,nt
O=C(CCl)N=c1sccn1Cc1ccccc1Cl,i,i,25.1µM,i,i
COc1ccc(C(=O)NCC(=O)OCC(=O)c2ccc3ccccc3c2)cc1,nt,i,i,nt,nt
CC(=O)OCC1OC(C#Cc2ccc(F)cc2F)C=CC1OC(C)=O (stereo not given),nt,nt,nt,i,nt
Cc1ccc(F)cc1-c1ccc(C(=O)N=C(N)N)o1,nt,nt,nt,i,nt
O=S(=O)(Nc1cc(Sc2ncn[nH]2)c(O)c2ccccc12)c1ccccc1,2.24µM,25.1µM,11.2µM,-54.9,i
Cc1ccc(N=Cc2cccc(O)c2O)c(C)c1,nt,i,31.6µM,i,i
CN1CCN(S(=O)(=O)c2ccc(Sc3nnnn3-c3ccccc3)c([N+](=O)[O-])c2)CC1,i,i,?,i,nt
CN1CCN(c2oc(-c3ccc(OCc4ccc(Cl)cc4)cc3)nc2C#N)CC1,nt,i,i,nt,nt
SMILES,USP1-UAF1 inh,TrxR1 substrate,TrxR1 inh,FBPA coupling cs,GALK inh
C/C=C\C=C/C(=O)Nc1cccc(C2=NOC3(C2)C[C@@H](C(N)=O)N(C(=O)/C=C/CC)C3)c1 (stereo not given in full),i,i,16µM,i,i
O=C(/C=C/c1cccnc1)c1ccc(O)cc1,i,i,i,i,i
CN(C)CCCN(C(=O)CCS(=O)(=O)c1ccccc1)c1nc2cc3c(cc2s1)OCO3,i,i,6.3µM,nt,i
Cc1cccc(-c2nc(CS(=O)CC(=O)N3CCc4ccccc4C3)c(C)o2)c1 (stereo not given),?,i,13µM,i,i
CN1C/C(=C/c2ccc(B(O)O)cc2)C(=O)/C(=C/c2ccc(B(O)O)cc2)C1,nt,nt,nt,i,nt
Cc1sc(C(C2C(=O)CC(C)(C)CC2=O)C2C(=O)CC(C)(C)CC2=O)cc1[N+](=O)[O-],i,i,2µM,i,i
Cc1ccc(N=C2NC(=O)/C(=C/C=C/c3ccco3)S2)cc1,i,i,44.7µM,i,i
COC(=O)CSc1nc(SC)nc2c1sc1nc(-c3ccco3)c3c(c12)CC(C)(C)OC3,i,i,i,nt,nt
COc1ccc(-n2nnnc2S(=O)(=O)CC(=O)N2CCCCC2)cc1,?,i,2.2µM,i,i
Cc1ccc(/C=C/C(=O)N2CCN(Cc3ccccc3)CC2)o1,i,i,45µM,i,i
C/C(CCc1oc2ccc(Br)cc2c1-c1ccc(C)o1)=N/O,?,i,18µM,i,nt
O=C(O)CCc1c2ccc(=O)c(O)c-2oc2c(O)c(O)ccc12,nt,i,56.2µM,nt,nt
COc1cc2c(cc1OC)C(c1cc(-c3cc(Cl)ccc3Cl)oc1C)=NCC2,nt,i,i,nt,nt
COc1ccc2noc3c2c1C(=O)c1ccccc1-3,4µM,i,?,nt,nt
